# Laboratory results: the supplement of paper PMC12282887
# ± gives the standard deviation of the averaged measurements.
# How the values were obtained:
# Assay in all cases: promoter activity interaction Z-score (Lux/OD deviation from empty-vector control); higher = stronger promoter induction by the compound
# [1] = tested on: E. coli BW25113 acrABp lux reporter
# Outline: (§1)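 E. coli BW25113, as wild type or one of three single-gene deletion strains, carried low-copy luxCDABE promoter reporters and grew in 40 µl LB Lennox in 384-well plates at 37°C, with OD600 and luminescence read every 30 min for 12 h. Each compound was run at four 1:2 dilutions in biological duplicates, integration spanned 0–8 h for wild type and 1–9 h for deletion strains, and wells under 10% of the median growth value were dropped. The score is the Z-transformed residual of growth-normalised luminescence fitted against a control.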
# [2] = tested on: E. coli BW25113 marRABp lux reporter
# Outline: as §1
# [3] = tested on: E. coli BW25113 micFp lux reporter
# Outline: as §1
# [4] = tested on: E. coli BW25113 ompFp lux reporter
# Outline: as §1
# [5] = tested on: E. coli BW25113 robp lux reporter
# Outline: as §1
# [6] = tested on: E. coli BW25113 soxSp lux reporter
# Outline: as §1
# [7] = tested on: E. coli BW25113 tolCp lux reporter
# Outline: as §1
# [8] = 1329.2 µg/ml, genetic background: wild type
# [9] = 1329.2 µg/ml, genetic background: ΔmarA
# [10] = 1329.2 µg/ml, genetic background: Δrob
# [11] = 1329.2 µg/ml, genetic background: ΔsoxS
# [12] = 2658.5 µg/ml, genetic background: wild type
# [13] = 2658.5 µg/ml, genetic background: ΔmarA
# [14] = 2658.5 µg/ml, genetic background: Δrob
# [15] = 2658.5 µg/ml, genetic background: ΔsoxS
# [16] = 5317 µg/ml, genetic background: wild type
# [17] = 5317 µg/ml, genetic background: ΔmarA
# [18] = 5317 µg/ml, genetic background: Δrob
# [19] = 5317 µg/ml, genetic background: ΔsoxS
# [20] = 10634 µg/ml, genetic background: wild type
# [21] = 10634 µg/ml, genetic background: ΔmarA
# [22] = 10634 µg/ml, genetic background: ΔsoxS
structure (smiles),measurement,setting,value
CCN(CC)CCOC(=O)c1ccc(N)cc1 [Procaine],promoter activity interaction Z-score,[1]; [8],-0.662 ± 0.28
same,promoter activity interaction Z-score,[1]; [9],-0.602 ± 0.28
same,promoter activity interaction Z-score,[1]; [10],-0.872 ± 0.16
same,promoter activity interaction Z-score,[1]; [11],-0.805 ± 0.27
same,promoter activity interaction Z-score,[1]; [12],-0.675 ± 0.27
same,promoter activity interaction Z-score,[1]; [13],-0.191 ± 0.011
same,promoter activity interaction Z-score,[1]; [14],-0.754 ± 0.019
same,promoter activity interaction Z-score,[1]; [15],-0.807 ± 0.058
same,promoter activity interaction Z-score,[1]; [16],-0.798 ± 0.5
same,promoter activity interaction Z-score,[1]; [17],0.353 ± 0.5
same,promoter activity interaction Z-score,[1]; [18],-0.739 ± 0.25
same,promoter activity interaction Z-score,[1]; [19],-1.88 ± 0.78
same,promoter activity interaction Z-score,[1]; [20],-0.735 ± 0.28
same,promoter activity interaction Z-score,[1]; [21],-0.543 ± 0.93
same,promoter activity interaction Z-score,[1]; [22],-1.22 ± 0.13
same,promoter activity interaction Z-score,[2]; [8],0.474 ± 0.19
same,promoter activity interaction Z-score,[2]; [9],1.13 ± 0.098
same,promoter activity interaction Z-score,[2]; [10],-0.044 ± 0.24
same,promoter activity interaction Z-score,[2]; [11],0.558 ± 0.086
same,promoter activity interaction Z-score,[2]; [12],0.562 ± 0.12
same,promoter activity interaction Z-score,[2]; [13],1.42 ± 0.24
same,promoter activity interaction Z-score,[2]; [14],-0.0229 ± 0.4
same,promoter activity interaction Z-score,[2]; [15],0.555 ± 0.11
same,promoter activity interaction Z-score,[2]; [16],0.94 ± 0.094
same,promoter activity interaction Z-score,[2]; [17],2.128 ± 0.015
same,promoter activity interaction Z-score,[2]; [18],0.0444 ± 0.17
same,promoter activity interaction Z-score,[2]; [19],0.444 ± 0.23
same,promoter activity interaction Z-score,[2]; [20],1.63 ± 0.15
same,promoter activity interaction Z-score,[2]; [21],2.15 ± 0.55
same,promoter activity interaction Z-score,[2]; [22],2.04 ± 0.25
same,promoter activity interaction Z-score,[3]; [8],0.885 ± 0.053
same,promoter activity interaction Z-score,[3]; [9],0.505 ± 0.026
same,promoter activity interaction Z-score,[3]; [10],0.103 ± 0.024
same,promoter activity interaction Z-score,[3]; [11],1.88 ± 0.031
same,promoter activity interaction Z-score,[3]; [12],1.93 ± 1.1
same,promoter activity interaction Z-score,[3]; [13],0.738 ± 0.027
same,promoter activity interaction Z-score,[3]; [14],0.206 ± 0.083
same,promoter activity interaction Z-score,[3]; [15],3.42 ± 0.14
same,promoter activity interaction Z-score,[3]; [16],2.99 ± 1
same,promoter activity interaction Z-score,[3]; [17],0.535 ± 0.11
same,promoter activity interaction Z-score,[3]; [18],0.692 ± 0.16
same,promoter activity interaction Z-score,[3]; [19],3.95 ± 0.25
same,promoter activity interaction Z-score,[3]; [20],4.96 ± 1.1
same,promoter activity interaction Z-score,[3]; [21],0.433 ± 0.12
same,promoter activity interaction Z-score,[3]; [22],1.99 ± 0.39
same,promoter activity interaction Z-score,[4]; [8],-1.52 ± 0.52
same,promoter activity interaction Z-score,[4]; [9],-1.23 ± 0.023
same,promoter activity interaction Z-score,[4]; [10],-1 ± 0.25
same,promoter activity interaction Z-score,[4]; [11],-1.06 ± 0.18
same,promoter activity interaction Z-score,[4]; [12],-1.95 ± 0.51
same,promoter activity interaction Z-score,[4]; [13],-1.57 ± 0.11
same,promoter activity interaction Z-score,[4]; [14],-1.23 ± 0.6
same,promoter activity interaction Z-score,[4]; [15],-2.1 ± 0.11
same,promoter activity interaction Z-score,[4]; [16],-2.79 ± 0.89
same,promoter activity interaction Z-score,[4]; [17],-2.57 ± 0.088
same,promoter activity interaction Z-score,[4]; [18],-2.71 ± 0.78
same,promoter activity interaction Z-score,[4]; [19],-3.43 ± 0.31
same,promoter activity interaction Z-score,[4]; [20],-3.06 ± 0.97
same,promoter activity interaction Z-score,[4]; [21],-3.26 ± 0.22
same,promoter activity interaction Z-score,[4]; [22],-2.71 ± 0.13
same,promoter activity interaction Z-score,[5]; [8],-0.965 ± 0.38
same,promoter activity interaction Z-score,[5]; [9],-0.355 ± 0.47
same,promoter activity interaction Z-score,[5]; [10],-0.376 ± 0.3
same,promoter activity interaction Z-score,[5]; [11],-0.451 ± 0.9
same,promoter activity interaction Z-score,[5]; [12],-0.714 ± 0.31
same,promoter activity interaction Z-score,[5]; [13],-0.386 ± 0.2
same,promoter activity interaction Z-score,[5]; [14],-0.635 ± 0.58
same,promoter activity interaction Z-score,[5]; [15],-1.84 ± 0.3
same,promoter activity interaction Z-score,[5]; [16],-0.969 ± 0.17
same,promoter activity interaction Z-score,[5]; [17],-0.0415 ± 0.013
same,promoter activity interaction Z-score,[5]; [18],-1.1 ± 0.3
same,promoter activity interaction Z-score,[5]; [19],-1.99 ± 0.064
same,promoter activity interaction Z-score,[5]; [20],-0.708 ± 0.78
same,promoter activity interaction Z-score,[5]; [21],-0.129 ± 0.82
same,promoter activity interaction Z-score,[5]; [22],-0.881 ± 1.3
same,promoter activity interaction Z-score,[6]; [8],0.403 ± 0.099
same,promoter activity interaction Z-score,[6]; [9],0.609 ± 0.067
same,promoter activity interaction Z-score,[6]; [10],0.838 ± 0.31
same,promoter activity interaction Z-score,[6]; [11],0.324 ± 0.23
same,promoter activity interaction Z-score,[6]; [12],0.281 ± 0.23
same,promoter activity interaction Z-score,[6]; [13],1.06 ± 0.17
same,promoter activity interaction Z-score,[6]; [14],1.61 ± 0.96
same,promoter activity interaction Z-score,[6]; [15],0.224 ± 0.071
same,promoter activity interaction Z-score,[6]; [16],0.719 ± 0.53
same,promoter activity interaction Z-score,[6]; [17],1.68 ± 0.037
same,promoter activity interaction Z-score,[6]; [18],1.63 ± 0.81
same,promoter activity interaction Z-score,[6]; [19],0.114 ± 0.72
same,promoter activity interaction Z-score,[6]; [20],0.878 ± 0.58
same,promoter activity interaction Z-score,[6]; [21],1.37 ± 0.74
same,promoter activity interaction Z-score,[6]; [22],-0.539 ± 1.1
same,promoter activity interaction Z-score,[7]; [8],0.541 ± 0.79
same,promoter activity interaction Z-score,[7]; [9],-0.042 ± 0.17
same,promoter activity interaction Z-score,[7]; [10],0.413 ± 1.2
same,promoter activity interaction Z-score,[7]; [11],-0.32 ± 1.4
same,promoter activity interaction Z-score,[7]; [12],0.257 ± 0.23
same,promoter activity interaction Z-score,[7]; [13],-0.2 ± 0.34
same,promoter activity interaction Z-score,[7]; [14],0.54 ± 1.8
same,promoter activity interaction Z-score,[7]; [15],-0.137 ± 0.1
same,promoter activity interaction Z-score,[7]; [16],-1.14 ± 0.3
same,promoter activity interaction Z-score,[7]; [17],-0.284 ± 0.59
same,promoter activity interaction Z-score,[7]; [18],-0.2 ± 0.18
same,promoter activity interaction Z-score,[7]; [19],0.786 ± 1
same,promoter activity interaction Z-score,[7]; [20],2.42 ± 2.2
same,promoter activity interaction Z-score,[7]; [21],1.73 ± 2.4
same,promoter activity interaction Z-score,[7]; [22],0.696
